SMILES strings stand for the structures. The whole screen tested about 330,000 compounds, of which about 390 (0.12%) were called active.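 Rule for the calls: active = inhibition reaching a set limit with compound at 10 µM in the primary screen (cut at about 35% in these data); inactive = the rest.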 The full list was thinned out, with actives kept by preference.

Sequence of Intestinal-type alkaline phosphatase (Homo sapiens) (P09923 whole entry, looked up): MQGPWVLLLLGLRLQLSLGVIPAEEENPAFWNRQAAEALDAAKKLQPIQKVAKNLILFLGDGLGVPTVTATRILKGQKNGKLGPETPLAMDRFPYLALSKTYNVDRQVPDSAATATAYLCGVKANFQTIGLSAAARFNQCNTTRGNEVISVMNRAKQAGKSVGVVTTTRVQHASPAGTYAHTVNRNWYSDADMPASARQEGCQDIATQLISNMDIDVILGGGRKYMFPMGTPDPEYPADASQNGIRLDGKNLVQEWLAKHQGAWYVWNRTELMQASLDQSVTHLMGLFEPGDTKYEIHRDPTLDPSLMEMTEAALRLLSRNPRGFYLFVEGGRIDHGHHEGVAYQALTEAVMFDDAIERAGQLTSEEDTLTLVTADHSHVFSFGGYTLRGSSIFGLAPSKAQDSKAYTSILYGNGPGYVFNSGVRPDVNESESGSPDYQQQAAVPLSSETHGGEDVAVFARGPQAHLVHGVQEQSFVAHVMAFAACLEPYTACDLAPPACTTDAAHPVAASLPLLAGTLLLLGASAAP

This test has as its target Intestinal-type alkaline phosphatase (Homo sapiens) (UniProt P09923). Description: human IAP inhibitors, primary screen, biochemical, luminescence, uHTS (AID 2544).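 Note: plate controls were DMSO wells with enzyme for no effect and no-enzyme buffer wells for full effect.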 The settings on record: purified IAP, CDP-Star luminescence, 30 min; at 10 µM; active compounds read high.
As to `Cc1cc2ccccn2c1C(=O)c1cccc(F)c1`, the inhibition was 18.3% (inactive).
`Cc1noc(C)c1COc1ccccc1C(=O)N(C)CC(=O)Nc1cccc(F)c1`: the inhibition was -9.4% (inactive).
As to `Cc1ccc(-n2ncc3c(Nc4cccc(C(=O)O)c4)ncnc32)cc1`, the inhibition is 17.6% (inactive).
In the case of `CCn1nnnc1SCC(=O)c1ccc(C)cc1C` it was -4% (inactive); in that of `c1ccc(-c2nnc3n2NC(c2ccc4c(c2)OCO4)S3)cc1` (centres undefined), -10.6% (inactive).
As to `Cn1c(=O)c2sccc2n(Cc2ccc(Br)cc2)c1=O`, the inhibition is 38.1% (active).
In the case of `C/C(Cc1ccccc1)=N\NC(=O)CNC(=O)c1ccc2c(c1)OCCO2`, the inhibition was 1.8% (inactive).
As to `COc1nnc(-c2ccc(C)c(S(=O)(=O)N(C)C)c2)c2ccccc12`, the inhibition is 1.6% (inactive).
As to `CC1CCCCC1NC(=O)c1cn(C)c2ccc(S(=O)(=O)N3CCOCC3)cc2c1=O` (centres undefined), the inhibition was -21.4% (inactive).
As for `CCOC(=O)COc1cc(OCC(=O)OCC)c2c(=O)cc(-c3ccccc3)oc2c1`, the inhibition is -22.1% (inactive).
The result for `COc1cccc(CNS(=O)(=O)c2csc(C(N)=O)c2)c1` reads 13.3% (inactive).
With `c1ccc(CSCCc2ccncc2)cc1`, the inhibition is 39.6% (active).
For the compound `O=c1c(/C=N/O)coc2ccc(Cl)cc12`, the inhibition is 54.1% (active).
The result for `COc1cc([N+](=O)[O-])ccc1NC(=S)N1CCN(c2ccccn2)CC1` reads 6.4% (inactive); that for `O=C(CSc1nccn1-c1cccc(F)c1)NC1CCCC1`, 2.7% (inactive).
In the case of `CCNC(=S)N(CCc1c(C)[nH]c2ccc(C)cc12)Cc1ccco1` it was 3.7% (inactive); in that of `Cc1ccc2occ(/C=N/NC(=O)c3ccccc3C)c(=O)c2c1`, 13% (inactive).
Regarding `COC(=O)NNC(=O)C1CCC(C)CC1` (centres undefined), the inhibition was -0.3% (inactive).
As to `Cc1ccc(N=C2SCCCN2C(=O)c2cccc(N3C(=O)CCC3=O)c2)cc1Cl`, the inhibition is -21.5% (inactive).
For `CN1CCN(CC(=O)C23CC4CC(CC(C4)C2)C3)CC1`, the inhibition is 4.5% (inactive).
For `Cc1cccc(C(=O)Nc2ccc(C(=O)/C=C/c3cccs3)cc2)c1`, the inhibition is -7.8% (inactive).
With `COc1cc2c(cc1OC)C(C(=O)NCc1ccco1)C1c3ccccc3CCN1C2=O` (centres undefined), the inhibition is -2.9% (inactive).
`O=C(O)C1=CCCN(CCON=C(c2ccccc2)c2ccccc2)C1`: the inhibition is -0.4% (inactive).
For `Cc1csc(NC(=O)CSc2nc(=O)n(CCCN(C)C)c3c2CCC3)n1`, the inhibition is 6.4% (inactive).
As for `COc1cccc(CNS(=O)(=O)c2ccc3c(c2)N(C(C)=O)CCS3)c1`, the inhibition was 38.6% (active).
Regarding `Cc1ccccc1N1CC(C(=O)Nc2nnc(SCCC3OCCO3)s2)CC1=O` (centres undefined), the inhibition is 18.3% (inactive).
In the case of `CCn1c(C)nc2c1C(=O)c1ccccc1C2=O` it was 1.5% (inactive).
As to `Cc1cc(C)c2c(n1)sc1c(=O)n(-c3ccccc3)c(=O)[nH]c12`, the inhibition is 5.6% (inactive).
As for `C[N+]1(CCNC(=O)/C=N/O)CCCCC1`, the inhibition was -34.9% (inactive).
Turning to `CN(CC(=O)Nc1cccc(F)c1)C(=O)C1CC(=O)N(CCc2ccccc2)C1` (centres undefined), the inhibition was 2.5% (inactive).
In the case of `CCC(C)C(=O)Nc1ccccc1N1CCN(c2ccc(F)cc2)CC1` (centres undefined), the inhibition is 42.4% (active).
On to `CCc1cc(CNC(=O)CC2C(=O)NCCN2CC2CCCCC2)on1` (centres undefined), for which the inhibition is -7.8% (inactive).
As for `Cc1ccc(CN2CCN(Cc3cccc(C)n3)CC2CCO)cc1` (centres undefined), the inhibition is 4.3% (inactive).
As for `O=C(Nc1cc(S(=O)(=O)N2CCOCC2)ccc1OCC(F)(F)F)c1ccc(N2CCCC2=O)cc1`, the inhibition was 2.5% (inactive).
On to `Cc1cc(C)c2c(Cn3ccnc3)cc(=O)oc2c1`, for which the inhibition is -7% (inactive).
Regarding `COc1cccc(CN(C)CC2CCCN(CCc3ccc(Cl)cc3)C2)c1OC` (centres undefined), the inhibition was -36.9% (inactive).
`Cc1ccc(S(=O)(=O)Nc2ccc(F)c(S(=O)(=O)N3CCOCC3)c2)cc1`: the inhibition is -6.7% (inactive).
`CCN(CC(=O)Nc1ccc2c(c1)OCCO2)Cc1cc(=O)oc2cc(C)c(C)cc12`: the inhibition is 5% (inactive).
The result for `COc1cccc(/C=C2/SC(=S)N(CC(=O)NC3C=CS(=O)(=O)C3)C2=O)c1` (centres undefined) reads -52% (inactive); that for `CN(C(=O)COc1nnc(-c2cccs2)c(-c2cccs2)n1)c1ccccc1`, -23.1% (inactive); that for `O=C(CCN1C(=O)c2ccccc2C1=O)NCCN1CCOCC1`, -14.9% (inactive).
For the compound `CCOC(=O)C1CCN(Cc2coc3ccc(Cl)cc3c2=O)CC1`, the inhibition was -6.6% (inactive).
On to `O=C(NCc1ccc2c(c1)OCO2)C1CCCN(S(=O)(=O)c2cccs2)C1` (centres undefined), for which the inhibition was 17.9% (inactive).
Take `CC(Sc1cccc[n+]1[O-])C(=O)Nc1cccc(S(=O)(=O)N2CCOCC2)c1` (centres undefined): the inhibition is -16.4% (inactive).
`N#C/C(=C\c1ccc(O)c(O)c1)C(=O)NCc1ccccc1`: the inhibition is 37.4% (active).
Regarding `O=C(CNC(=O)c1cc(=O)[nH]c2ccccc12)Nc1ccc(F)c(F)c1`, the inhibition was -5.1% (inactive).
On to `Cc1cc(C)nc(-n2ncc3c2CC(c2ccc(C(C)C)cc2)CC3=O)n1` (centres undefined), for which the inhibition is 3.4% (inactive).
Take `O=S(=O)(c1ccc(F)cc1)n1ccc(-c2cnc(-c3ccccc3)s2)n1`: the inhibition was 5.2% (inactive).
As for `Cc1cc(Cl)c2oc(C(=O)N3CCC(O)(c4ccccc4)CC3)c(C)c2c1`, the inhibition was -10.6% (inactive).
For the compound `Cc1ccn2c(=O)c(C(=O)NCCC3=CCCCC3)c(O)nc2c1`, the inhibition is 6.8% (inactive).
Take `CCN(C(=O)COC(=O)c1cc(S(=O)(=O)N2CCc3ccccc32)ccc1OC)C1CCS(=O)(=O)C1` (centres undefined): the inhibition is 8.6% (inactive).
Consider `Cc1cc(C)c(SCCc2ccncc2)c(C)c1`, for which the inhibition was -12.6% (inactive).
Take `CN=C1SC(CC(=O)Nc2ccc(C(=O)O)cc2)C(=O)N1C` (centres undefined): the inhibition is 15.6% (inactive).
`COC(=O)c1ccc(COC(=O)c2cnccn2)cc1`: the inhibition is 21.3% (inactive).
As to `O=C(CC(Cc1ccccc1)C(=O)O)NCCc1ccc2c(c1)OCO2` (centres undefined), the inhibition is -65.3% (inactive).
For the compound `CCS(=O)(=O)N1CCC(N2CCN(c3ccccc3)CC2)CC1`, the inhibition was 15% (inactive).
For the compound `COc1ccc2c(c1OC)C(=O)N(c1ncn[nH]1)C2`, the inhibition is 39.6% (active).
As for `O=C(CN1C(=O)NC(Cc2c[nH]c3ccccc23)C1=O)Nc1ccccc1C(F)(F)F` (centres undefined), the inhibition is -22.4% (inactive).
As to `O=C(NCCN1CCOCC1)[C@H](Cc1ccccc1)N1C(=O)c2ccccc2C1=O`, the inhibition was 41.1% (active).

As usually defined, the inhibition is the relative decrease from the control value, in per cent.
